From PubChem
This is a sample that favours compounds with a hit; in the whole collection about 2.9% have one here.
TSHR antagonist = Antagonists of the Thyroid Stimulating Hormone Receptor: HTS campaign; Thyrotropin receptor (Homo sapiens), P16473; TSHR-expressing cells, TSH-stimulated cAMP HTRF, 2 h; active compounds read low; activity change, negative = inhibition, % at 11.5 µM; 0.2% of 330,000 active; AID 504810, 2011;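 active = activity change below a set negative limit, meaning inhibition stronger than a set level, cut at about -70% in these data; inconclusive = activity change between two set negative limits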; note: % is set by controls: 0 for no effect and ±100 for the full control effect
Target sequence (P16473 whole entry, looked up): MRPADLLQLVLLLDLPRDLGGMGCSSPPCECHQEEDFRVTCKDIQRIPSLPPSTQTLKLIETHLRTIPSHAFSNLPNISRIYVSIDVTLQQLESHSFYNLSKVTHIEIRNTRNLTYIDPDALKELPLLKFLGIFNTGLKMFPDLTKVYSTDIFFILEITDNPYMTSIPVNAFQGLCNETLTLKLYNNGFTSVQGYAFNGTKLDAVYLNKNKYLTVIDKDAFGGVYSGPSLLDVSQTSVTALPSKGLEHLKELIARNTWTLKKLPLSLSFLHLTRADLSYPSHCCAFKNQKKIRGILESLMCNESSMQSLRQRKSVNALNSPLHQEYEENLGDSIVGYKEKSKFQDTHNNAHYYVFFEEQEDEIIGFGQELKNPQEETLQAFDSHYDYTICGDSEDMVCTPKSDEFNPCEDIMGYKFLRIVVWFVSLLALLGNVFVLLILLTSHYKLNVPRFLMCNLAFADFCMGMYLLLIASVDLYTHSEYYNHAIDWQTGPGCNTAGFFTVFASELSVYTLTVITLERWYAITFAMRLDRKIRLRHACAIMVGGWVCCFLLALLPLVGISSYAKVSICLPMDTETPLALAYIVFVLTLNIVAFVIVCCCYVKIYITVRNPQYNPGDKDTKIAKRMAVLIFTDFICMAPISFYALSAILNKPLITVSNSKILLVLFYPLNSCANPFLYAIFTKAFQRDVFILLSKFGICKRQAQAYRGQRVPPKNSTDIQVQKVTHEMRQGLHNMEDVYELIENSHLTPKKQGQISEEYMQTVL
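TSHR-expressing cells, 200/well, pre-treated with compound, then stimulated with EC80 TSH (4nM final) for 2 hours at 37 deg C. cAMP measured by competitive HTRF: anti-cAMP cryptate antibody in lysis buffer plus cAMP-d2, read after 30 minutes at room temperature.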
D3 ag = qHTS of D3 Dopamine Receptor Agonist: qHTS; max activation, %; D(3) dopamine receptor (Homo sapiens), P35462; AID 652048, 2013; D3R DiscoveRx beta-arrestin cells, luminescence, 90 min; 0.58% of 410,000 active; in the data active = max activation above about 30%; note: 0% is about no effect
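Agonist-mode cell screen: cells plated at 1500/well and incubated overnight at 37 °C, then exposed to library compounds for 90 min at 37 °C. Detection reagent was added for 30–60 min at room temperature, and luminescence was read.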
DRD3 antagonist = qHTS of D3 Dopamine Receptor Antagonist: qHTS; D(3) dopamine receptor (Homo sapiens), P35462; D3R cells, DiscoveRx beta-arrestin luminescence, antagonist mode; active compounds read low; 2.5% of 360,000 active; max response, negative = inhibition, %; in the data active = max response below about -50%; inconclusive = no clear call, values can overlap the other calls; note: % is set by controls: 0 for no effect and ±100 for the full control effect
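Cells expressing the human receptor were seeded at 1500 cells/well, incubated overnight at 37 degrees C in 5% CO2, then exposed to library compounds with dopamine controls for 90 minutes at 37 degrees C before luminescent detection.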
B2AR arrestin = qHTS assay of beta-arrestin-biased ligands of beta2-adrenergic receptor | Potency, µM (doses to about 46.1 µM), for the others: at the highest dose activation, most hits filed as activators | beta-arrestin recruitment to beta2AR, cell-based reporter | Beta-2 adrenergic receptor (Homo sapiens), P07550 | 0.02% of 330,000 active | AID 492947, 2010; active = well fitted activation curve with a large enough effect; inconclusive = small, poorly fitted or top-dose-only effect;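 note: potency is the fitted concentration of half-maximal effect; 0% = DMSO controls and full agonism = EC100 isoproterenol or metaproterenol; nearly all actives have a fitted effect of over 65% in size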
Active calls of the source: *.

How did COc1ccc(C(CNC(=O)c2cccc(NC(=O)c3cccs3)c2)N2CCCC2)cc1 (centres undefined) do in these assays?
TSHR antagonist: 21; D3 ag: -18; DRD3 antagonist: -82*; B2AR arrestin: 1%

What do the screens show for `Cc1ccc(C(=O)Nc2sc(C(=O)N(C)C)c(C)c2C#N)cc1`?
TSHR antagonist: -7; D3 ag: -6; DRD3 antagonist: 0; B2AR arrestin: 0%

What do the screens show for `COc1ccc(C2(O)CCN(CCCCOc3ccccc3)CC2)cc1`?
TSHR antagonist: -7; D3 ag: -34; DRD3 antagonist: -90*; B2AR arrestin: 2%

Results for COc1cccc(CNC(=O)c2nn(-c3ccc(C)cc3)c(=O)c3c2c2ccccc2n3C)c1 ?
D3 ag: 6

Results for COc1ccc2[nH]c3c(Cl)ncnc3c2c1 ?
TSHR antagonist: 6; D3 ag: -2; DRD3 antagonist: -7; B2AR arrestin: 0%

Results for CC1CCN(C(=O)COC(=O)c2n[nH]c3ccccc23)CC1 ?
TSHR antagonist: 5; D3 ag: -12; DRD3 antagonist: -54*; B2AR arrestin: -1%

What do the screens show for `COc1cc(NC(=O)C(Cc2ccccc2)NS(=O)(=O)c2cccs2)cc(OC)c1` (centres undefined)?
D3 ag: -7

Results for COc1cc(/C=C/c2cc(OC(C)=O)c3ccccc3n2)c(OC(C)=O)c([N+](=O)[O-])c1 ?
TSHR antagonist: -7; D3 ag: -13; DRD3 antagonist: -82*; B2AR arrestin: 0%

What do the screens show for `CCc1ccc(OC(=O)c2sc3ncn(Cc4cccc(F)c4)c(=O)c3c2C)cc1`?
D3 ag: -11

What do the screens show for `CCOC(=O)C1CCN(Cc2cc(=O)oc3cc(C)c(Cl)cc23)CC1`?
TSHR antagonist: -4; D3 ag: 36*; DRD3 antagonist: 11; B2AR arrestin: 0%

What do the screens show for `Cc1ccc2c(c1)cc1c(=O)n(Cc3ccc(Cl)cc3)nc(C)n12`?
D3 ag: 9

How did COc1cccc(CNC(=O)C(NS(=O)(=O)c2cccs2)C(C)C)c1 (centres undefined) do in these assays?
D3 ag: -7

Results for O=c1cc(-c2c(F)c(F)c(F)c(F)c2F)oc2c(F)c(F)c(F)c(F)c12 ?
TSHR antagonist: -76*; B2AR arrestin: 0%

What do the screens show for `CCOc1cccc2sc(N3CCN(C(=O)c4ccc5c(c4)CCCC5)CC3)nc12`?
D3 ag: 0

How did CC(=O)c1ccc(C(=O)N(Cc2cccnc2)c2nc3c(Cl)cccc3s2)cc1 do in these assays?
D3 ag: 3

Results for N/C(=N\OC(=O)c1ccccc1Br)c1ccc([N+](=O)[O-])cc1 ?
TSHR antagonist: -5; D3 ag: 3; DRD3 antagonist: -71*; B2AR arrestin: 0%

How did Cn1c(-c2ccc(F)cc2)cnc1NCc1ccc(C#N)cc1 do in these assays?
TSHR antagonist: 10; D3 ag: -1; DRD3 antagonist: -73*; B2AR arrestin: 0%

Results for Cc1ccc(/C=C/c2onc(C)c2S(=O)(=O)N2CCC(C(=O)NCc3ccc(Cl)cc3)CC2)cc1 ?
D3 ag: -5

How did CC(=O)c1ccc(NC(=O)c2c3c(nc4ccccc24)C(=O)N(C2CCCCC2)C3)cc1 do in these assays?
D3 ag: -12

Results for CC(=O)N1CCOc2cc(S(=O)(=O)NCc3ccccc3Cl)c(Cl)cc21 ?
TSHR antagonist: -19; D3 ag: -17; B2AR arrestin: -1%

What do the screens show for `Cc1ccc(SCC(=O)NCc2ccccc2)cc1`?
TSHR antagonist: -7; D3 ag: 4; DRD3 antagonist: 5; B2AR arrestin: -1%

How did Cc1cccc(C)c1NC(=O)c1nc(SC(C)C)ncc1Cl do in these assays?
D3 ag: 45*

What do the screens show for `CC(CN1CCCC1)OC(=O)c1ccc(Cl)cc1Cl` (centres undefined)?
TSHR antagonist: -1; D3 ag: -20; DRD3 antagonist: -80*; B2AR arrestin: -1%
